Results on 6 molecules are retold here after PubChem BioAssay.

Experiment [1] is described as follows: small molecules captured by biotinylated probe aFSTL3 – biochemical, small-molecule microarray, fluorescence 635/667, stem cell growth factor project, primary screen (AID 1064).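 Further: measures binding of the biotinylated anti-FSTL3 antibody to printed compounds.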 The following applies: higher = more signal.
Experiment [2] can be described thus: binders from COS7 lysate, DM2A8 probe, primary screen, torsin A project, cell lysate, small-molecule microarray, fluorescence 635/667 (AID 1065). Conditions: higher = more signal, COS7 lysate expressing mutant human TOR1A.
Experiment [3] is described as follows: small molecules captured by biotinylated probe aFGF2 – biochemical, small-molecule microarray, fluorescence 635/667, stem cell growth factor project, primary screen (AID 1067).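 Further: measures binding of biotinylated aFGF2 protein to printed compounds on slides; z-score merges feature fluorescence and signal-to-noise across triplicate slides.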 The following applies: higher = more signal.
A short description of experiment [4]: small molecules captured by biotinylated probe aFGF10 – biochemical, small-molecule microarray, fluorescence 635/667, stem cell growth factor project, primary screen (AID 1071).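 Further: score merges 667 nm spot intensity and signal to noise from triplicate slides.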 The following applies: higher = more signal.
In experiment [5] the target is Neurogenic locus notch homolog protein 2 (Homo sapiens) (UniProt Q04721). Briefly: small molecules binding Notch2 protein – biochemical, small-molecule microarray, 635 nm fluorescence, stem cell growth factors, primary screen (AID 1073). Conditions: higher = more signal.
Experiment [6] concerns the target Pro-neuregulin-1, membrane-bound isoform (Homo sapiens) (UniProt Q02297). Briefly: small molecules binding neuregulin-1 protein – biochemical, small-molecule microarray, fluorescence 635/667, psychiatric disease protein project, primary screen (AID 1075).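 Further: score combines 667 nm spot fluorescence with signal to noise.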 The following applies: NRG1 binding, 635 nm fluorescence, higher = more signal.
The test system of experiment [7] is Neuregulin-1 EGF-like domain. Put plainly: small molecules binding NRG1 EGF domain – biochemical, small-molecule microarray, 635 nm fluorescence, primary screen (AID 1081).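 Further: binding of the protein to compounds printed on small-molecule microarray slides.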 Conditions: higher = more signal.
Experiment [8] can be described thus: FRG1 expression reporter modulators in myotubes – cell-based, C2C12 myotubes, firefly/Renilla luciferase, luminescence, FRG1 inhibition for FSHD, primary screen (AID 1084). The following applies: FRG1 promoter luciferase, higher = more signal, called active from +8 up or from −8 down.
A short description of experiment [9]: small molecules captured by biotinylated probe aFST – biochemical, small-molecule microarray, fluorescence 635/667, stem cell growth factor project, primary screen (AID 1086).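 Further: score merges 667 nm fluorescence with signal-to-noise of each printed compound spot.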 The following applies: higher = more signal.
Experiment [10] in a line: binders of probe aHhip on microarray, primary screen, stem cell growth factor project, biochemical, small-molecule microarray, fluorescence 635/667 (AID 1087).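 Further: score merges spot fluorescence at 667nm with spot signal to noise ratio.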 The following applies: higher = more signal.
In experiment [11] the test system is PRMT1 (protein arginine N-methyltransferase 1). Put plainly: small molecules binding arginine methyltransferase PRMT1 – biochemical, small-molecule microarray, 635 nm fluorescence, primary screen (AID 1088).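 Further: binding of Prmt1 protein to compounds spotted on small-molecule microarray slides.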 Conditions: higher = more signal.
The nature of experiment [12]: growth effects on S. cerevisiae YJM789 – YJM789 clinical isolate, OD600, 24 h, basal, primary screen (AID 1089).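 Further: growth of clinical yeast isolate S. cerevisiae YJM 789 seeded 1000 cells per well; test concentration not given here.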 The following applies: higher = more signal, called active from +8 up or from −8 down.
Experiment [13] is described as follows: S. pombe growth modifiers, basal conditions – strain 972, OD600, 24 h, no modulator, primary screen (AID 1090).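 Further: basal condition with compound alone and no growth modifier present; test concentration not given here.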 Conditions: S. pombe 972 growth, higher = more signal, called active from +8 up or from −8 down.
Experiment [14] in a line: budding yeast growth modifiers under rapamycin – strain BY4716, OD600, 96 h, primary screen (AID 1091). Further: test concentration not given here. The following applies: S. cerevisiae BY4716 + rapamycin, higher = more signal, called active from +8 up or from −8 down.
Experiment [15] concerns the target Torsin-1A-interacting protein 2 (Homo sapiens) (UniProt Q8NFQ8). Put plainly: small molecules binding lysate-expressed LULL1 – cell lysate, human LULL1 lysate, 635/667 nm fluorescence, primary screen (AID 1092).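 Further: probe is lysate of COS7 cells overexpressing human LULL1; score merges per-feature 667 nm fluorescence with signal-to-noise.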 The following applies: small-molecule microarray, hLULL1 lysate binding, 635 nm fluorescence; higher = more signal.
A short description of experiment [16]: optical density change of DRC41 E. coli – strain DRC41, OD650, 24 h, E. coli filamentation project, primary screen (AID 1093).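 Further: MC1000 strain lacking acrAB efflux and sulA so SOS filamentation is blocked; test concentration not given here.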 Conditions: E. coli DRC41 growth, higher = more signal, called active from +8 up or from −8 down.
The nature of experiment [17]: probe aLefty2 binding to arrayed compounds – biochemical, biotinylated probe, 635/667 nm fluorescence, primary screen (AID 1094).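 Further: score merges spot fluorescence near 667 nm with spot signal-to-noise ratio.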 Conditions: small-molecule microarray, higher = more signal.
The test system of experiment [18] is Noggin (protein binding on small-molecule microarray). Put plainly: small molecules binding Noggin protein – biochemical, 635/667 nm fluorescence, primary screen (AID 1095).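 Further: score merges 667 nm feature fluorescence with signal to noise over triplicate slides.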 Conditions: 635 nm fluorescence, higher = more signal.
Experiment [19] deals with Neurogenic locus notch homolog protein 3 (Homo sapiens) (UniProt Q9UM47). Briefly: small molecules binding NOTCH3 protein – biochemical, 635/667 nm fluorescence, primary screen (AID 1096). Conditions: small-molecule microarray, 635 nm fluorescence, higher = more signal.
The nature of experiment [20]: probe aEGFR binding to arrayed compounds – biochemical, biotinylated probe, 635/667 nm fluorescence, primary screen (AID 1097).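 Further: probe is a biotinylated anti-EGFR antibody binding compounds printed on slides; score combines fluorescence near 667 nm and signal to noise of each spot.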 The following applies: small-molecule microarray, higher = more signal.

Each structure is given as a SMILES string. The source made the active and inactive calls.

Chain of Pro-neuregulin-1, membrane-bound isoform (Homo sapiens) (Q02297 whole entry, looked up, the tested form may be a part, canonical isoform): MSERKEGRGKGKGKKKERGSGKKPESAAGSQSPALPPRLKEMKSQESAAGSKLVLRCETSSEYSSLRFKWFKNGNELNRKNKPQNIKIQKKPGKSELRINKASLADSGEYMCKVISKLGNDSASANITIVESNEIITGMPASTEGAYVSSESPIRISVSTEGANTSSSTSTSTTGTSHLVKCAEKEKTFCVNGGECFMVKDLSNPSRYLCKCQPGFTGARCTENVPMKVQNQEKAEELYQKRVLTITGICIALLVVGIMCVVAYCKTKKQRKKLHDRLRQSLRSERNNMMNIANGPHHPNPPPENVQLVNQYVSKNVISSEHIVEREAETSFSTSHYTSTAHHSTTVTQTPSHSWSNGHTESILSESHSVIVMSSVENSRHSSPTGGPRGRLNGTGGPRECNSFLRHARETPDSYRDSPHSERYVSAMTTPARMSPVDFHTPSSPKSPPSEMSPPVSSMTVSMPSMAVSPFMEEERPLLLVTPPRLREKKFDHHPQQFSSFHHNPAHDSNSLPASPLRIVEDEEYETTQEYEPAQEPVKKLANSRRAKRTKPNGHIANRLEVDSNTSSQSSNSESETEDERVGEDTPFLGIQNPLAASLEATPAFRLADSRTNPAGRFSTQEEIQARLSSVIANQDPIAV
Chain of Neurogenic locus notch homolog protein 3 (Homo sapiens) (Q9UM47 whole entry, looked up): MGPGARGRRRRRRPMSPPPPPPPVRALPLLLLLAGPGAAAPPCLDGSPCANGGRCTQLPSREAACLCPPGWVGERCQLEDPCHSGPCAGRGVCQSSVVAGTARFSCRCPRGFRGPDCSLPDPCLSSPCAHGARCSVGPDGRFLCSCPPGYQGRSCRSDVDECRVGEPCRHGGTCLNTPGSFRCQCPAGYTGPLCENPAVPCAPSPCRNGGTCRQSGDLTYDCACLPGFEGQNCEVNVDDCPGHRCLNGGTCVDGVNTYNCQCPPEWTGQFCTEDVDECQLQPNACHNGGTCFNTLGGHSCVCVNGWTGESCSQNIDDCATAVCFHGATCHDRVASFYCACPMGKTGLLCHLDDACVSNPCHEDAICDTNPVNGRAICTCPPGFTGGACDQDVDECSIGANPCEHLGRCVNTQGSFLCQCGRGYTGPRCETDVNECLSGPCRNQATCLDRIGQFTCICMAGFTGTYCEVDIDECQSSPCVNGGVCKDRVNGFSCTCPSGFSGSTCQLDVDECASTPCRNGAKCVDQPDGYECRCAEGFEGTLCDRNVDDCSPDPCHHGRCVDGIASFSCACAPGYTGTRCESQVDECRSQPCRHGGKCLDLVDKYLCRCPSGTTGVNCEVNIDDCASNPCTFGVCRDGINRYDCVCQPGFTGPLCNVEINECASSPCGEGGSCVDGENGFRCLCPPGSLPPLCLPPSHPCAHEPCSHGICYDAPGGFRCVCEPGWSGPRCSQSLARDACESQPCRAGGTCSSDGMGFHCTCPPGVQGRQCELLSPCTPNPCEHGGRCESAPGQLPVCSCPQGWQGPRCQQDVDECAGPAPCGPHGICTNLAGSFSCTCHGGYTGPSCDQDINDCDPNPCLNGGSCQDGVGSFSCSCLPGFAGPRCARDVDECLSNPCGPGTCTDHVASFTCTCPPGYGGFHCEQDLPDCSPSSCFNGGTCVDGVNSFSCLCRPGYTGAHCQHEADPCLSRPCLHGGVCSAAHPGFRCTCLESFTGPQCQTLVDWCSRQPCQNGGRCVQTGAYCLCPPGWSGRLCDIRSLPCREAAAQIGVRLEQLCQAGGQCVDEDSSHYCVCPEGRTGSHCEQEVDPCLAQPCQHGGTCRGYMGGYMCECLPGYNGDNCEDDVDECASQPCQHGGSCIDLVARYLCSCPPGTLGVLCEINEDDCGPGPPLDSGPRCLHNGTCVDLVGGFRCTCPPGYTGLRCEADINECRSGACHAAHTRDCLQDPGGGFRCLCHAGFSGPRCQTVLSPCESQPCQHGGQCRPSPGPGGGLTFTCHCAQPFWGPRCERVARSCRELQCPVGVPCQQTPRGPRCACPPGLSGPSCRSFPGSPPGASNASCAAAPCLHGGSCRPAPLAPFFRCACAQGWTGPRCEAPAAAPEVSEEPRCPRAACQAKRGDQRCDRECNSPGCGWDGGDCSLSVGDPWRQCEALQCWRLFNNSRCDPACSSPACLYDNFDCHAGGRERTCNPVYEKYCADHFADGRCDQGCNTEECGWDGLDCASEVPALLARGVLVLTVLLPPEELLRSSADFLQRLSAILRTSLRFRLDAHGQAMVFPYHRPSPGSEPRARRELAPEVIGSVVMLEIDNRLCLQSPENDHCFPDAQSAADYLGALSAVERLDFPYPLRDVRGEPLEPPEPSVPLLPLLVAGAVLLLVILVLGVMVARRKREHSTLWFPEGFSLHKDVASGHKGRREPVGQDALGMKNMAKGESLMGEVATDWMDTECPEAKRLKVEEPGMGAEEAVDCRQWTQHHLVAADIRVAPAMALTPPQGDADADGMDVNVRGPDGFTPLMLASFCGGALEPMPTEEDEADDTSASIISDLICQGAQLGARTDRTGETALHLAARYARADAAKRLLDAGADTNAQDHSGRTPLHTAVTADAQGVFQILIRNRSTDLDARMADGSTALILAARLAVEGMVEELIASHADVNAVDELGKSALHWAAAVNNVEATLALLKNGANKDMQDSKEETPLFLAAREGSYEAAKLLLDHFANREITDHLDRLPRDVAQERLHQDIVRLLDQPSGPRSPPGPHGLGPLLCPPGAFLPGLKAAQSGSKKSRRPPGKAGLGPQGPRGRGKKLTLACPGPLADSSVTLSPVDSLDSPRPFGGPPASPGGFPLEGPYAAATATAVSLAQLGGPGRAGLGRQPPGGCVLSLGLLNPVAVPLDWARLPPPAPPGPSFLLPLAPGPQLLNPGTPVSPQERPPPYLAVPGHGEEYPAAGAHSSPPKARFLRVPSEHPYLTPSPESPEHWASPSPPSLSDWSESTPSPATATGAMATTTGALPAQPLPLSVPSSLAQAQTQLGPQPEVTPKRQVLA
Chain of Torsin-1A-interacting protein 2 (Homo sapiens) (Q8NFQ8 whole entry, looked up): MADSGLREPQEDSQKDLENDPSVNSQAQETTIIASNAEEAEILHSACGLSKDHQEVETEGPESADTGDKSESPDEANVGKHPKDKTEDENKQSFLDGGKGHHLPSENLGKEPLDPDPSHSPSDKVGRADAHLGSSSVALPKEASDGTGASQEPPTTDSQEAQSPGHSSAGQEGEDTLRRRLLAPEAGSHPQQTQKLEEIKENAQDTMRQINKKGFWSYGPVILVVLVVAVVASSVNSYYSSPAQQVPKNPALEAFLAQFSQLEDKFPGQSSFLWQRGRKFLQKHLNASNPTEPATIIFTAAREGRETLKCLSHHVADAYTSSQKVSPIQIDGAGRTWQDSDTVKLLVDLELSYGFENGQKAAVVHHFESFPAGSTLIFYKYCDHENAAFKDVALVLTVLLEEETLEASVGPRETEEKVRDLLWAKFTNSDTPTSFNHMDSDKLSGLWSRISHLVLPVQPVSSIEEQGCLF

In the case of `CC(C)NC(=O)[C@@]1(c2ccc([N+](=O)[O-])cc2)CC(=O)N(C2CCCCC2)[C@@H]1c1ccc(CO)cc1I`, the composite z-score was 1.12 in experiment [1]; 0.586 in experiment [2]; -0.0548 in experiment [3]; -0.0891 in [4]; -0.0016 in [5]; 0.662 in experiment [6]. Besides, the composite z-score in experiment [7] is 1.12; in [9] it was 0.178; in experiment [10], 0.426; in [11] it was 1.03; in [15] it was 2.33; in [17], 0.134. The composite z-score was -0.941 in experiment [18], -0.0996 in experiment [19] and -0.0185 in [20]. Further, the z-score is 0.286 (inactive) in experiment [8]; 0.719 (inactive) in [12]; 0.475 (inactive) in experiment [13]; 2.6 (inactive) in experiment [14]; 1.21 (inactive) in experiment [16].

With `C=CC[C@@]12N=C(c3ccc(OCCCO)cc3)O[C@@H]1c1ccccc1N(C)C2=O`, the composite z-score was determined as 0.463 in experiment [1]; 0.233 in [2]; 0.128 in experiment [3]; 0.638 in [4]; 0.8 in experiment [5]; 1.38 in experiment [6]. In addition, the composite z-score in experiment [7] turned out to be 1.31; in experiment [9], 0.593; in experiment [10], 0.0972; in experiment [11], 1.55; in [15], 2.93; in experiment [17] it was 0.246. In addition, the composite z-score in [18] was found to be 1.75; in experiment [19], 0.997; in experiment [20], 0.0499. The z-score was 1.72 (inactive) in experiment [8]; 0.501 (inactive) in [12]; -5.65 (inactive) in experiment [13]; 0.432 (inactive) in experiment [14]; 0.671 (inactive) in experiment [16].

On to `CC1CC/C=C\[C@H]2OC34C=CCN(C(C)(C)C)C(=O)[C@H]3N(C(C)CO)C(=O)[C@@H]4C2C(=O)O1` (stereo not given in full), for which the composite z-score in experiment [1] was 0.101; in experiment [2], -0.702; in experiment [3], -0.128; in experiment [4], -0.414; in experiment [5], -1.04; in [6] it was -0.486. The composite z-score in experiment [7] was 0.061; in experiment [9], -0.39; in experiment [10], -0.0296; in experiment [11], -0.282; in experiment [15], -0.656; in experiment [17], -0.207. Moreover, the composite z-score in experiment [18] was 0.0449; in experiment [19], -0.454; in [20] it was -0.27. Besides, the z-score in [8] was -0.486 (inactive); in [12], 0.214 (inactive); in experiment [13], -0.538 (inactive); in [14], -0.0168 (inactive); in experiment [16], -0.434 (inactive).

In the case of `COCCOC(=O)N1C(=O)[C@@]2(c3cc(C#CCNC(N)=O)ccc31)[C@H](C(=O)N1CCN(c3ncccn3)CC1)[C@H]1C(=O)O[C@H](c3ccccc3)[C@H](c3ccccc3)N1[C@@H]2c1ccc(OCCO)cc1`, the composite z-score in [1] was determined as 0.0392; in [2], 0.382; in experiment [3] it was 0.0465; in experiment [4] it was 0.719; in experiment [5], 0.795; in experiment [6], 0.821. Besides, the composite z-score is 0.87 in [7]; 0.601 in [9]; 0.0939 in experiment [10]; 1.57 in [11]; 2.34 in [15]; 0.0158 in [17]. The values for the composite z-score in [18], in experiment [19] and in [20] were 0.707, 1.1 and -0.0271, respectively. Besides, the z-score was 0.0006 (inactive) in experiment [8]; 1.51 (inactive) in experiment [12]; 0.383 (inactive) in [13]; 4.36 (inactive) in experiment [14]; -0.351 (inactive) in experiment [16].

In the case of `O=C(OCc1ccccc1)C1=CCC2c3[nH]c4ccccc4c3C(=O)C1N2S(=O)(=O)c1ccccc1[N+](=O)[O-]` (stereo not given), the composite z-score is -0.154 in experiment [1]; -0.0749 in [2]; 0.105 in experiment [3]; 0.982 in experiment [4]; 1.7 in experiment [5]; 1.65 in experiment [6]. The composite z-score stood at 1.19 in experiment [7]; 0.627 in experiment [9]; 0.0759 in experiment [10]; 1.52 in experiment [11]; 3.57 in experiment [15]; 0.0673 in [17]. Moreover, the composite z-score is 0.614 in [18], 1.03 in experiment [19] and -0.112 in [20]. For the same molecule, the z-score in [8] is -4.32 (inactive); in [12] it was 0.802 (inactive); in experiment [13] it was 1.1 (inactive); in experiment [14], 7.14 (inactive); in [16], -0.639 (inactive).

For `COC(=O)[C@@]1(Cc2ccc(OC)cc2)[C@H]2c3cc(C(=O)N(C)C)n(C)c3C[C@H]2CN1C(=O)c1ccccc1`, the composite z-score in [1] was 0.32; in experiment [2], 0.35; in experiment [3] it was 0.24; in experiment [4] it was 0.759; in experiment [5] it was 1.66; in experiment [6] it was 1.85. Moreover, the composite z-score in experiment [7] stood at 1.18; in experiment [9] it was 1.48; in [10] it was 0.658; in experiment [11], 1.4; in [15], 3.73; in experiment [17] it was 0.654. Also, the composite z-score in experiment [18] was found to be 0.727; in [19], 1.02; in [20] it was 0.382. The z-score in experiment [8] is 1.76 (inactive); in experiment [12], 0.116 (inactive); in [13] it was -0.756 (inactive); in experiment [14], 9.05 (active); in [16], -1.63 (inactive).
